GAA850 FXN act – frataxin GAA850 promoter activation. 360,000 compounds, 0.56% hits. AID 540364. activation, % at 6 µM. HEK293 lucGAA850 FXN promoter luciferase reporter, 24 h; percent of 10 µM SAHA response;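 active means activation above the average of all compounds screened plus 3 SD, cutoff fixed separately per campaign, cut at about 7.5% in these data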
HSF1 inhib – HSF1 inhibition. NIH3T3-HGL HSE-luciferase, MG132-induced, luminescence 8 h; stronger effect = lower value. activity change, negative = inhibition, % at 7.5 µM (by protocol). 300,000 compounds, 0.77% hits. AID 2098;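 active means more than half of replicate wells show activity change below -50%, luminescence cut by over half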;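 further: luciferase reports HSF-1 transcriptional activity via heat shock element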
HSF-1 act – increases HSF-1 driven luciferase reporter signal; activation, % at 9 µM; NIH3T3-HGL HSF-1 luciferase reporter, MG132, 8 h; 100% = twice DMSO control signal; AID 504408; 300,000 compounds, 1.7% hits;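 active means mean replicate activation of at least 50% with a set share of replicates each reaching 50%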
AHR act – activators of human aryl hydrocarbon receptor. P35869. AHR-responsive luciferase reporter cells, luminescence. activation, % at 5 µM. 320,000 compounds, 2.5% hits. AID 2796; in the data active means activation above about 47%
Target sequence (P35869 whole entry, looked up): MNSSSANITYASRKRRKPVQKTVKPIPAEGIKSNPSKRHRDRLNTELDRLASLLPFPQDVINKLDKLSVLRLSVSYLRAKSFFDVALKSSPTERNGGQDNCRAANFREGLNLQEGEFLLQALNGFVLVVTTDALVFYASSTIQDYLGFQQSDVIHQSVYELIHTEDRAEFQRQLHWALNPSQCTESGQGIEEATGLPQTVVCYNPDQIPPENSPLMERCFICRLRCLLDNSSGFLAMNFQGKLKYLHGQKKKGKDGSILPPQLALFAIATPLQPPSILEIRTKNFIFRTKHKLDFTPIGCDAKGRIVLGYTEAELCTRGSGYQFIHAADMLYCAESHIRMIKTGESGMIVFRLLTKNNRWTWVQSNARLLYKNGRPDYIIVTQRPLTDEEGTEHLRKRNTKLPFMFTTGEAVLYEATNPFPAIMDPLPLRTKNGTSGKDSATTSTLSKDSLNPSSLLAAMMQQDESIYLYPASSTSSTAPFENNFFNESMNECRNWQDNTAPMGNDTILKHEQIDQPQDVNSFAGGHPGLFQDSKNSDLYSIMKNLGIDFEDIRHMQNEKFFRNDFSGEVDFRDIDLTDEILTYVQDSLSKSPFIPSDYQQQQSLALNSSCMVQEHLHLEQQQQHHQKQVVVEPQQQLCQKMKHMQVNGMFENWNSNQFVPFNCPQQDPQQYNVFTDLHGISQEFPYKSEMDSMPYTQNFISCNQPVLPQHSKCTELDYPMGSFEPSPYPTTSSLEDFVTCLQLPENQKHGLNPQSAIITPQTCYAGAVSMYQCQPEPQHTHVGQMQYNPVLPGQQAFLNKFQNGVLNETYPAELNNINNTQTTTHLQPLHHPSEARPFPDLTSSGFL
Hits are given with their value; 0 = inactive; - = no result given. This is a sample that favours compounds with a hit; in the whole collection about 4.6% have one here.

SMILES	GAA850 FXN act	HSF1 inhib	HSF-1 act	AHR act
CCOC(=O)c1c(NC(=O)CSc2nnc(CNc3ccc(Cl)cc3)o2)sc(C)c1C	0	0	67	0
CCCCN=C(Nc1ccc(Cl)cc1)c1cccnc1	0	0	0	88
COc1ccc(NS(=O)(=O)c2cccc(C(=O)N3CCOCC3)c2)cc1	0	-	-	-
Cc1ccc(C2=Nc3ccccc3SC(c3cccc([N+](=O)[O-])c3)C2)cc1 (centres undefined)	0	0	67	0
COc1ccc(CNC(=O)Oc2ccccc2)cc1Cl	0	0	94	0
CCCCn1c(N)c(Sc2ccc(C)cc2)c(=O)[nH]c1=O	0	0	0	0
CCOc1cccc(C(=O)Nc2nnc(-c3ccco3)s2)c1	0	-	-	48
CN(CC(=O)NCc1ccccc1)S(=O)(=O)c1cnc[nH]1	0	-	-	0
CCOc1ccc(NC(=O)C(C)NS(=O)(=O)c2ccc(NC(C)=O)cc2)cc1 (centres undefined)	0	-67	0	0
COc1cccc(-c2ccc(SCC(=O)c3ccccc3)nn2)c1	0	0	0	0
Fc1ccc(Sc2nc(-c3ccccc3)nnc2C(F)(F)F)cc1	0	0	66	0
COc1ccc(S(=O)(=O)NCC(c2cccnc2)N2CCN(C)CC2)cc1OC (centres undefined)	0	-71	0	0
Cc1[nH]c2ccccc2c1/C=N/Nc1nc2ccccc2[nH]1	0	0	403	143
Brc1c(CSc2nc3ccccc3o2)nc2ncccn12	0	0	0	0
CC1CC(C)(C)CC2(C1)NC(=O)N(CC(=O)N1CCN(S(=O)(=O)c3cccc(Cl)c3Cl)CC1)C2=O (centres undefined)	0	-	-	-
Nn1c(=O)c2ccccc2n2c(SCc3ccccc3)nnc12	0	-68	0	0
COCCn1nnnc1SCC(=O)Nc1ccc2c(c1)OCO2	0	0	0	68
O=C(Nc1ccc2c(c1)CCC2)c1cccc(OC(F)F)c1	0	0	81.9	0
O=C1CSC(=S)N1c1cccc(Cl)c1	0	0	0	0
O=C(Nc1ccc(Br)c(Cl)c1)c1ccco1	0	0	0	75
CN=c1scc(-c2ccccc2F)n1/N=C/c1ccc(O)c(O)c1O	0	-65	0	-
O=C(Nc1ccc(Nc2ccncc2)cc1)c1ccc(Nc2ccnc3ccc([N+](=O)[O-])cc23)cc1	0	0	0	-
Nc1nc(-c2ccccc2)c(N=Nc2cccc3ccccc23)s1	0	0	0	70.1
CCN(CC)CCCNC(=O)c1ccc2c(SCC(=O)O)c3c(nc2c1)CCC3	-	-	-	0
CC1CN(C(=S)Nc2ccc(Cl)cc2)CC(C)O1 (centres undefined)	0	0	0	0
SMILES	GAA850 FXN act	HSF1 inhib	HSF-1 act	AHR act
CC1=NN(C(N)=S)C(=O)C1N=Nc1ccc(F)cc1 (centres undefined)	0	0	53	-
Cc1ccc(NC(=S)NCCSc2ccc(Cl)cc2)c(C)c1	0	0	0	0
Cn1c(/C(C#N)=C/Nc2ccccn2)nc2ccccc21	0	0	0	118.5
NC(=O)c1ccc(NC(=O)c2cccc(Oc3ccccc3)c2)cc1	0	0	0	0
CCOc1ccc(OCCC(=O)OCC(=O)Nc2ccc(N3CCOCC3)cc2)cc1	0	0	0	0
O=C1c2ccccc2C(=O)N1CCCOc1ccccc1	0	0	0	66.2
CCOc1ccccc1/C=C/c1onc(C)c1S(=O)(=O)N1CCC(C(=O)N(CC)CC)CC1	0	-60	0	0
C=CCn1c(SCC)nc2sc3c(c2c1=O)CCc1ccccc1-3	0	0	0	0
Nc1nc(N)c2c(ccc3nccc32)[nH]1	0	0	0	0
Cc1ccc(-c2cc(C(=O)NCc3ccc4c(c3)OCO4)[nH]n2)c(O)c1C	0	0	0	0
COc1cccc(/C=N/Nc2ncccc2[N+](=O)[O-])c1OC	0	0	0	0
O=C(Nc1nc2cc3c(cc2s1)OCO3)C1CC1	0	0	0	57
C/C(O)=C(/C=Nc1ccccc1)C(=O)Nc1ccccc1	0	0	0	48
COc1ccc(C(=O)C[n+]2cccc3cc(OC)ccc32)cc1	0	0	0	0
CN1CCN(C=NC2=NN(c3cccc(C(F)(F)F)c3)CC2)CC1	0	0	0	0
Cc1nc(N2CCOCC2)c2c(C)c(C(=O)Nc3ccc(F)cc3F)sc2n1	0	0	0	0
CCN(CC)C(=O)Nc1cnc2ccccc2c1	0	0	0	0
CCOc1ccc2c(c1)C(c1cccs1)=NNC(c1cccnc1)=N2	0	0	0	0
O=C(Nc1ccc(NC(=O)c2ccco2)c(Cl)c1)c1ccccc1	0	0	0	59
CCC1(c2ccccc2)NC(=S)N(c2ccc(C)cc2)N1 (centres undefined)	0	0	0	0
C=CCc1c(C)nc(C)nc1N/N=C/c1ccc([N+](=O)[O-])cc1	0	0	0	78
CCCCOc1ccc(CSC2=NCCN2)cc1[N+](=O)[O-]	0	0	0	0
NC(=S)N/N=C/c1c[nH]c2ccc(OCc3ccccc3)cc12	0	0	0	71
Cc1ccc(/C=N/Nc2nc(Cl)c(Cl)cc2Cl)s1	0	0	0	54.2
Cc1cc(C)n2nc(SCC(=O)Nc3ccc(F)c(F)c3F)nc2n1	0	-	-	0
SMILES	GAA850 FXN act	HSF1 inhib	HSF-1 act	AHR act
S=C(Nc1ccccc1)N1CCC(C2CCN(C(=S)Nc3ccccc3)CC2)CC1	-	0	0	0
CCc1cccc(NC(=O)CCC(=O)N2CCSc3ccccc32)c1	0	0	0	0
Cc1ccc(-n2ncc3c(SCC(N)=O)ncnc32)cc1C	0	0	67	-
COc1nnc(-c2ccc(N3CCCCC3)c(NC(=O)C3CCCCC3)c2)c2ccccc12	0	0	0	0
COc1ccc(-c2nc(NC3=NCCCCC3)sc2C)cc1	0	0	0	73
Clc1ccc(C2=CC(c3ccco3)n3ncnc3N2)cc1 (centres undefined)	0	0	0	71
COCc1cc(C(C)=O)ccc1OCC(=O)Nc1ccc(NC(C)=O)cc1	0	0	0	0
Cc1c(-n2cccc2C=O)cccc1[N+](=O)[O-]	0	0	0	0
CCC(CC)COC(=O)C1=C(C)NC(=O)NC1c1cc(OC)ccc1OC (centres undefined)	0	0	70	0
COc1cccc(C(=O)Nc2sc(C(C)C)cc2C(N)=O)c1OC	0	-79	0	0
COc1ccc(NC(=O)c2cccc(OC(F)F)c2)cc1Cl	0	0	0	49.4
CCn1cc([N+](=O)[O-])c(C(=O)Nc2nc(-c3ccc(C)c(C)c3)c(C)s2)n1	0	0	61	0
Cc1cc(C)n(CC(O)COc2ccc(Cl)cc2Cl)n1 (centres undefined)	0	0	64	0
COCCCNC(=O)c1c(N)n(-c2ccc3c(c2)OCO3)c2nc3ccccc3nc12	0	0	0	52

Screens deposited in PubChem by several laboratories.
